Keap1-Nrf2 PPI = Keap1-Nrf2 (human) interaction inhibition | Keap1 Kelch-Nrf2 peptide fluorescence polarization, 1536-well | inhibition, % at 9.4 µM | hit rate 0.15% among 340,000 | AID 504523; in the data active = inhibition above about 12%;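 also: human Keap1 Kelch domain with fluorescein labeled Nrf2 9mer peptide probe; 0% = neutral control wells and 100% = peptide positive control; higher means more block of Keap1 binding to Nrf2 peptide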
Target sequence (Q14145 whole entry, looked up, the tested form may be a part): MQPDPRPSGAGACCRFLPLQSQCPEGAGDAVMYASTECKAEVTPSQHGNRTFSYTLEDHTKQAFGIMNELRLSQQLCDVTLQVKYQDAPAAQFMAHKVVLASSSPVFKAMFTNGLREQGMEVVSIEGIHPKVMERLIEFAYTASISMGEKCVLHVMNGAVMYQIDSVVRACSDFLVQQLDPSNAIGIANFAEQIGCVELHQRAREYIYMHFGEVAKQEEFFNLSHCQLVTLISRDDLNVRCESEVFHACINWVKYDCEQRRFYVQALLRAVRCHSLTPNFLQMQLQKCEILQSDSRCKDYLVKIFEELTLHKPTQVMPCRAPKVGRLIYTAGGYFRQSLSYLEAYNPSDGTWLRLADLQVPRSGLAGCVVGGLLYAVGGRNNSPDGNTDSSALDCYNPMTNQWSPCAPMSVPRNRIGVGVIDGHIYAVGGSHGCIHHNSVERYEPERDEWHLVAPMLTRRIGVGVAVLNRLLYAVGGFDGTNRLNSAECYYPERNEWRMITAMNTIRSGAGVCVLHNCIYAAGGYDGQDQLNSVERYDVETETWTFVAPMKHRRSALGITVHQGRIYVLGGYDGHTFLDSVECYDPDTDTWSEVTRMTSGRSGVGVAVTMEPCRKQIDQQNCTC
cardiac RTF act = increases calcium sensitivity of human cardiac regulated thin filaments. P19429+P45379. IANBD-labeled TnC RTF fluorescence at EC20 calcium; 0% EC20 calcium, 100% full calcium. activation, % at 7.2 µM. hit rate 0.24% among 340,000. AID 493008;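 active = activation above the mean over all tested compounds plus 3 SD, cut at about 30% in these data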;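 also: rise in fluorescence read as greater calcium sensitivity of cardiac thin filaments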
C-LANA FP = inhibitors of KSHV LANA C-terminal domain DNA binding. hit rate 0.078% among 340,000. inhibition, % at 9 µM. MBP-C-LANA/FAM-LBS DNA binding, fluorescence polarization;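 active = highest replicate inhibition at or above 60% at 9 µM, even if other replicates fall short; inactive = all replicates below 60% inhibition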;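 also: 0% = neutral control wells and 100% = 4 µM acridine orange control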
eLon inh = E. coli protease La inhibition; P0A9M0; purified E. coli Lon protease, fluorescence polarization; inhibition, % at 7.94 µM; hit rate 0.42% among 360,000; in the data active = inhibition above about 13%, passing the limit was not always enough;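 also: 0% = enzyme with probe and DMSO and 100% = no enzyme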
Cardiac RTF inh = cardiac RTF calcium desensitization; P19429+P45379; IANBD-labeled cardiac RTF, Ca2+ fluorescence; inhibition, % at 7.15 µM; hit rate 0.12% among 340,000;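 active = inhibition above the mean inhibition of all tested compounds plus 3 SD, cut at about 17% in these data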;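 also: assay run at fixed EC70 calcium of 1.6 mM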
RTF inh confirm = cardiac RTF calcium sensitivity inhibition, confirmation; shares compounds with Cardiac RTF inh; inhibition, % at 7.15 µM; reconstituted cardiac thin filaments, calcium sensitivity fluorescence; hit rate 8% among 360; AID 504635; in the data active = inhibition above about 18%
Starred values were filed as active, the others as inactive; · = no result shown. In the library only some 0.82% were active in any assay of this set; here they are far more common.

SMILES	Keap1-Nrf2 PPI	cardiac RTF act	C-LANA FP	eLon inh	Cardiac RTF inh	RTF inh confirm
CC(C)(C)n1nnnc1C(c1cccc(C#N)c1)N1CCN2CCCC2C1 (stereo not given)	3	4	1	-5	1	·
O=C(O)CCCN1C(=O)/C(=C\c2ccccc2OCc2ccccc2)SC1=S	-1	-3	1	8	4	·
CC(C)(C)C(=O)Nc1ncccc1C(O)c1cccc(C(F)(F)F)c1 (stereo not given)	1	-10	0	-1	19*	-1
CCOC(=O)c1c(C)oc2c1c(C=NC1CCS(=O)(=O)C1)c(O)c1ccccc12 (stereo not given)	-7	1	4	-1	-3	·
Cc1ccc(/C=N/NC(=O)CNC(=O)COc2ccc(Cl)cc2)o1	-2	-2	0	-3	18*	-5
CC[n+]1c(/C=C2\Sc3ccccc3N2C)ccc2cccc(C)c21	-39	46*	-75	-149	-105	·
CCN(CC)c1ccc(NC(=O)COC(=O)COc2ccccc2[N+](=O)[O-])cc1	-9	3	0	-4	-1	·
CC(=O)C1=C(C)NC(SCC(=O)c2ccc(Cl)cc2)=C(C#N)C1CC(C)C (stereo not given)	-2	0	-2	-3	-1	·
CCc1ccccc1NC(=O)C1(S(=O)(=O)c2ccc(C)cc2)CC1	-1	-7	0	-1	17*	-1
CCN1C(=O)/C(=C/C=C2/SCCN2C)SC1=S	-7	136*	-1	-472	-128	·
CN1C(=O)N(CC(=O)Nc2sccc2C(N)=O)C(=O)C12CCCCC2	1	0	0	-26	17*	-4
CC1CCN(C(=O)COC(=O)CSc2ccc(C(N)=O)cc2[N+](=O)[O-])CC1	-4	-1	0	-2	17*	1
COc1ccc(-n2c(O)c(/C=N/Nc3nc(C)cc(C)n3)c3ccccc3c2=O)cc1OC	-7	2	-1	4	0	·
CCC(c1nnnn1-c1ccc2c(c1)OCCO2)N1CCN(CC)CC1 (stereo not given)	·	·	·	-1	·	·
Cc1ccc(C)c2nc3sc(C(=O)O)cc3cc12	-3	·	1	-17	·	·
COc1ccc(NC(=S)N(Cc2ccccn2)Cc2ccccc2Cl)cc1	3	3	0	3	17*	2
COc1ccc(CCN(Cc2ccccn2)C(=S)Nc2cccc(SC)c2)cc1OC	2	-4	1	8	20*	-1
Cc1ccc(C2OC34CCCCCC3C(C#N)(C(=N)O4)C2(C#N)C#N)cc1 (stereo not given)	-2	6	-2	16	-3	·
CC(C)(C)n1nnnc1C(c1cccc(C#N)c1)N1CCCCCC1 (stereo not given)	-3	-4	-1	-7	23*	-1
CC1(c2nnnn2-c2ccc3c(c2)OCCO3)CCC(=O)N1CC1CCCCC1 (stereo not given)	·	·	·	-9	·	·
CC1(C)CCCN(C(=O)c2coc(=O)c(Br)c2)C1	-4	-17	64*	-6	22*	2
Cc1ccc(C(=O)NCc2ccc(F)cc2)s1	6	-1	1	4	-9	·
COc1cccc(S(=O)(=O)N(C)C[C@H]2OCc3cn(nn3)CCCC(=O)N([C@@H](C)CO)C[C@@H]2C)c1	·	·	·	-2	·	·
Fc1ccccc1CSc1ccc(-c2ccco2)nn1	-3	-5	2	2	19*	-2
CC(C)C(N)c1csc(Nc2ccc(C(=O)c3ccccc3)cc2)n1 (stereo not given)	·	·	·	3	·	·
SMILES	Keap1-Nrf2 PPI	cardiac RTF act	C-LANA FP	eLon inh	Cardiac RTF inh	RTF inh confirm
CCCCC(CC)CN=C(N)NC(N)=NCCCCCCN=C(N)NC(N)=NCC(CC)CCCC (stereo not given)	1	0	-8	12	23*	3
NNC(=O)c1ccc2nc(-c3ccc(Br)cc3)cn2c1	3	-1	2	5	22*	-2
O=C(Nc1ccc(C(=O)N2CCN(c3ccc(F)cc3)CC2)cc1)C1=CSCCO1	-2	-1	0	9	-8	·
O=C(N/N=C/c1ccc(F)cc1)c1cc(-c2ccco2)nc2ccccc12	1	-16	0	-3	19*	3
O=C(c1cn(CC(=O)N2CCCC2)c2ccccc12)C1CCCCC1	-1	4	2	-4	-2	·
O=C(C[n+]1ccc(C(=O)c2ccccc2)cc1)Nc1cccc([N+](=O)[O-])c1	·	·	·	0	·	·
C[C@@H](c1ccccc1)N1C[C@H](COCc2ccccc2)Oc2cc(N3CC[C@@H](O)C3)ccc2S1(=O)=O	·	·	·	-6	·	·
CN(C)CC[C@@H](c1ccc(Cl)cc1)c1ccccn1	0	2	-2	-7	17*	0
COc1ccc(C2CC(=O)C(C=NCC(C)C)=C(O)C2)cc1 (stereo not given)	1	-6	0	-15	-13	·
Cc1ccc(Cn2c(C(C)Nc3nc(-c4ccc(C)cc4)cs3)nc3cc(Cl)c(Cl)cc32)cc1 (stereo not given)	1	-4	0	1	0	·
Cc1ccc2cccc(NC(=S)NC(=O)c3ccccc3)c2n1	4	4	1	-13	-16	·
O=C(Cc1ccc(NC(=O)C2CCN(C(=O)C3CC3)CC2)cc1)Nc1cccc(C(=O)N2CCCCC2)c1	-1	-4	2	-9	-6	·
O=c1[nH][nH]c2c(N=Cc3ccccc3O)ccc(F)c12	-2	-24	87*	25*	34*	·
CCOC(=O)CNC(=O)c1c(C)nn(-c2ccccc2)c1Cl	-1	-1	2	2	18*	-2
CCN1CCN(CC(=O)Nc2cc(C)on2)CC1	-4	1	0	-15	4	·
CCOC(=O)C1=CCN(S(=O)(=O)c2ccc(F)cc2)C1c1cccc(C)c1 (stereo not given)	·	·	·	1	·	·
CC(=O)N1CCc2cc(S(=O)(=O)CCC(=O)N3CCN(c4cc(C)ccc4C)CC3)ccc21	-6	-3	-3	-7	-2	·
CC/C(=C(\c1ccc(O)cc1)c1ccc(OCCN(C)C)cc1)c1ccccc1	-2	2	0	1	18*	-1
Cn1ncc(Cl)c1C(=O)Nc1cccc(Cl)c1	2	16	0	0	-6	·
COCCCNC1=C(Cl)C(=O)c2ccccc2C1=O	0	-2	-1	7	-4	·
CCc1ccc(/C=C/c2c[nH]c3ccccc23)[n+](CC)c1	-9	10	-1	-21	1	·
Cc1nc(NC(=O)C2CC2)sc1C(=O)Nc1ccccc1	-1	-6	0	-1	-7	·
CCc1ccc(NC(=O)CN(N=Nc2nonc2C)c2nonc2C)cc1	1	0	1	3	26*	-4
